# Shown is part of a subset that was picked to be rich in hits.
# Casp1 inh – qHTS Assay for Allosteric/Competitive Inhibitors of Caspase-1. Potency, µM (highest dose often 57.5 µM), usual class: inhibitors. 75,000 compounds, 0.03% hits. Caspase-1 enzyme, Ac-WEHD-AFC fluorogenic rate. P29466
# ALOX15B inhib – qHTS Assay for Inhibitors of 15-hLO-2 (15-human lipoxygenase 2); purified 15hLO-2, xylenol orange hydroperoxide absorbance; Potency, µM (doses to about 57.1 µM), usual class: inhibitors; 110,000 compounds, 0.56% hits; AID 881, 2007; also: nearly all actives have a fitted effect of over 60% in size
#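 Purified human 15hLO-2 (50 nM) preincubated 15 min with compound, then 45 uM arachidonic acid for 90 min at RT in 25 mM Hepes pH 7.5, 0.01% Triton X-100. Hydroperoxide detected by Fe-xylenol orange; 573/405 nm absorbance ratio.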
# Casp7 inh – qHTS Assay for Allosteric/Competitive Inhibitors of Caspase-7. 75,000 compounds, 0.02% hits. recombinant caspase-7, Ac-DEVD-AFC fluorescence rate. Potency, µM (titrated, usually from 57.5 µM), hits mostly inhibitors. AID 889, 2007. P55210; active = well fitted inhibition curve with a large enough effect in the main read-out, with a control signal flat, not every such curve was filed as active; inconclusive = small, poorly fitted or top-dose-only effect, or a change in a side signal
# USP2a inhib – qHTS Assay for Inhibitors of Ubiquitin-specific Protease USP2a | Ubiquitin carboxyl-terminal hydrolase 2 (Homo sapiens), O75604 | 60,000 compounds, 0.1% hits | Potency, µM (highest dose often 38.3 µM), usual class: inhibitors | USP2a enzymatic assay, qHTS inhibition | AID 927, 2007; also: nearly all actives have a fitted effect of over 60% in size
# Target sequence (O75604 whole entry, looked up): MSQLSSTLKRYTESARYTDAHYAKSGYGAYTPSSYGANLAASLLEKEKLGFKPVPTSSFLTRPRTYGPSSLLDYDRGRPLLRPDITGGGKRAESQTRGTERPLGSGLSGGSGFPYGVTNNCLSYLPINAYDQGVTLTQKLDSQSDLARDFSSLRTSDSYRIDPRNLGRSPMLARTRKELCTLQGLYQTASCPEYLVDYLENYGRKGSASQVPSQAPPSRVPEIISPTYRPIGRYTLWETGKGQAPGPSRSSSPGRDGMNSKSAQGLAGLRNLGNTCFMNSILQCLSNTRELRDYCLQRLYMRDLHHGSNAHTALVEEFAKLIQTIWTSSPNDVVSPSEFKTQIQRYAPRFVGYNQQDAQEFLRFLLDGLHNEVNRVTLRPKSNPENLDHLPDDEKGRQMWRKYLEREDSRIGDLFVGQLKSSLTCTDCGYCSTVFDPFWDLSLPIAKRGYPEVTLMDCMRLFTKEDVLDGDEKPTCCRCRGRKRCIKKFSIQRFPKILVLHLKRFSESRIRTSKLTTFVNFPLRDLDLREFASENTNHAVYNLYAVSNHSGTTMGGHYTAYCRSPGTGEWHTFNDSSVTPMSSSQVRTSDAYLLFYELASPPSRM
#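 Inhibition is measured in a cell-free coupled assay with 20 nM USP2 core, 20 nM Ub-PLA2 and 20 uM NBD C6-HPC, 2.5 h incubation. Activity normalized to NEM control.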
# ALOX15 inhib – qHTS Assay for Inhibitors of 15-hLO (15-human lipoxygenase). Polyunsaturated fatty acid lipoxygenase ALOX15 (Homo sapiens), P16050. purified 15hLO-1, xylenol orange hydroperoxide absorbance. Potency, µM (doses to about 57.1 µM), most hits filed as inhibitors. 74,000 compounds, 1.4% hits; also: nearly all actives have a fitted effect of over 55% in size
#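 Quantitative HTS in 25 mM Hepes pH 7.5 containing 0.01% Triton X-100: human 15hLO-1 at 40 nM, arachidonic acid at 50 uM, 6 min turnover. Product quantified via ferrous oxidation/xylenol orange, 573:405 nm absorbance ratio.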
# Numbers stand for hits; n = inactive; u = inconclusive; x = no result given; ! = not active in a repeat; [ ] = another dose, or the depositor's remark. Unless noted, calls follow the shape of the dose curve; as a rule, active = well fitted curve in the direction sought with a large enough effect; inconclusive = small, poorly fitted or top-dose-only effect, or another doubt; inactive = no such curve, though single readings can be large; an effect the other way counts as inactive or inconclusive.
SMILES,Casp1 inh,ALOX15B inhib,Casp7 inh,USP2a inhib,ALOX15 inhib
Oc1cc(CN2COc3ccccc32)c(O)cc1CNC1CCCCC1,n[11.5 µM],3.2µM,n[11.5 µM],x,u
CN(C)CCN(Cc1ccccc1)S(=O)(=O)c1cccc2cccnc12,n,x,n,x,n
O=[N+]([O-])c1cc2c(cc1/C=N/n1c(-c3ccccc3)n[nH]c1=S)OCO2,x,n,x,x,x
c1ccc2c(-n3ccnc3)nc(-c3ccoc3)nc2c1,n,n,n,n,n
CC1CCC2C(=O)N3C(CCC(C)C3c3ccccc3Br)C(=O)N2C1c1ccc(C#CCN(C)C)cc1 (stereo not drawn),n[11.5 µM],x,n[11.5 µM],x,n[11.4 µM]
CCOC(=O)CSc1nc2ccc(N3CCOCC3)cc2c(=O)n1Cc1ccc2c(c1)OCO2,x,n,u,n,20µM
CCOc1cc(-c2cc(-c3ccc(N)cc3)nc(N)c2C#N)ccc1O,x,n,u,x,25µM
COc1cc(-c2nn3c(-c4ccco4)nnc3s2)cc(OC)c1OC,x,n,x,x,x
Cn1c(SCC(=O)c2ccccc2)nc2cccnc21,n,n,n,n,n
CCC[C@H]1C[C@H](C(=O)N[C@@H]([C@H]2O[C@@H](SC)[C@@H](O)[C@@H](O)[C@@H]2O)[C@H](C)Cl)N(C)C1,n,n,n,n,n
CN(C)c1ccc(N/C=C/C(=O)C(C)(C)C)cc1,x,25µM,x,x,x
CN(C)c1ncnc2ccc(-c3ccccc3C(F)(F)F)cc12,n,n,n,n,n
COC(=O)c1ccc(C(NC(=O)OCc2ccccc2)/C(=C/[C@@H](C)C(=O)N[C@@H](CO)Cc2ccccc2)c2cccnc2)cc1 (stereo partly drawn),n,n,n,x,25µM
COc1ccc(N2Cc3cccc(C(=O)NC(C)CCc4ccco4)c3C2=O)cc1 (stereo not drawn),n,n,n,x,20µM
O=c1[nH]c(=O)n([C@H]2C[C@H](O)[C@H](CO)O2)cc1/C=C\Br,n,n,n,n,n
Fc1ccc(OCc2nc(-c3ccc(Br)o3)no2)c(F)c1,n,n,n,x,7.9µM
Cc1ccccc1-c1nc(N2CCOCC2)c2ccccc2n1,n,n,u,13µM,n
O=C(OCC(=O)N1CCN(C(=O)c2ccco2)CC1)c1cc(-c2ccco2)nc2ccccc12,x,13µM,x,x,x
Cc1ccc(N=Cc2sc(O)c3ccccc23)c(C)c1,x,n[11.4 µM],x,x,x
S=C(NCCc1ccccc1)Nc1ccc(Cl)cc1Cl,x,25µM,x,x,x
COC(=O)NC(/C(C(=O)OC)=C(\C)NCc1ccccc1)c1ccc(F)cc1 (stereo not drawn),n[11.5 µM],x,n[11.5 µM],x,n[11.4 µM]
NC(=O)CNCCC(c1ccccc1)c1ccccc1,n,n,n,n,20µM!
COc1cccc(Cn2c(=O)c(-c3cccc(C#N)c3)nc3cnc(N4CCOCC4)nc32)c1,x,n,u,n,n
COc1ccccc1-c1nccc(NCc2cnc(C)cn2)n1,n,u,n,n,16µM
O=S1(=O)CC(NCc2ccccc2)C(Nc2ccccc2)C1 (stereo not drawn),n,n[11.4 µM],n,n,n
SMILES,Casp1 inh,ALOX15B inhib,Casp7 inh,USP2a inhib,ALOX15 inhib
COC(=O)C/C=C\[C@@H](C)[C@@H](/C=N\OC[C@@H](O)[C@H]1O[C@H]2OC(C)(C)O[C@H]2[C@@H]1O)NS(=O)(=O)c1ccc(C)cc1,n[11.5 µM],x,n[11.5 µM],x,n[11.4 µM]
O=c1c(O)cc(C2Oc3cc(O)cc(O)c3CC2O)cc2c(C3Oc4cc(O)cc(O)c4CC3O)cc(O)c(O)c12 (stereo not drawn),u,n,n,u,u
CCOC(=O)c1sc(NC(=O)CSc2nnc(-c3ccco3)n2CC)c(C(=O)OCC)c1C,n,n[11.4 µM],n,n,6.3µM
O=C(/C=C/c1ccccc1)NC(=S)Nc1ccc(N2CCOCC2)c(Cl)c1,x,n,x,x,x
COc1ccc(C(=O)N2CCC3(CCCN(C(=O)NC(C)C)C3)CC2)cc1,n,n,n,10µM,n
COc1cc2[nH]c(=S)n(C3CCCC3)c(=O)c2cc1OC,n,n,n,n,15.8µM
CCOc1ccc(-n2c(-c3ccco3)n[nH]c2=S)cc1,n,u,n,n,32µM
Oc1ccccc1-c1cc(-c2ccccc2Cl)[nH]n1,n,n,n,n,12.6µM
COc1ccc(C2OC3C(CO)OC(n4cnc5c(=O)[nH]c(N)nc54)C3O2)cc1 (stereo not drawn),n,n,n,n,n
CCOC(=O)CSc1cc(=O)n(C)c2cc(Cl)ccc12,n,n,n,n,12.6µM
COc1ccc(N2CCN(c3nc(=S)n(-c4ccccc4)c(C)c3C(C)=O)CC2)cc1,n,n,n,n,16µM
